The results in this text go back to PubChem BioAssay AID485281 (National Center for Advancing Translational Sciences (NCATS), 2010).

In all, about 350,000 compounds went through this assay and about 260 (0.074%) were called active. A call without a number means that no potency is given here. Roughly 8% stayed inconclusive and do not appear here. The call rests on the fitted dose curve; in most records, active means well fitted inhibition curve with a large enough effect; inconclusive means small, poorly fitted or top-dose-only effect; inactive means no such curve, though single readings can be large or run the other way. This excerpt belongs to a sample that is enriched for actives.
Potency means the concentration at half of the fitted maximal effect.

Sequence of Ferritin light chain (Equus caballus) (P02791 2-175 limits assumed): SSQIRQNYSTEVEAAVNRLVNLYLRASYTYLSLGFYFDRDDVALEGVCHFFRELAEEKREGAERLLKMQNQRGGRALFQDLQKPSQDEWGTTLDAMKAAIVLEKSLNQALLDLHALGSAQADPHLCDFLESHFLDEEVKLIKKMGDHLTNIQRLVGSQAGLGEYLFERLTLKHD

This assay concerns the target Ferritin light chain (Equus caballus) (UniProt P02791). Description: qHTS Assay for Identification of Novel General Anesthetics. Further: nearly all actives have a fitted effect of over 20% in size. As to conditions: apoferritin/1-aminoanthracene competitive binding, fluorescence; series mostly up to 77.5 µM. In outline:
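10 uM apoferritin + 50% sat. 1-AMA, PBS; cpd 10 min RT; Ex380/Em535 endpoint; normalized to free probe vs complex; 4-param Hill fit; propofol titration as pos. ctrl.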
In general terms: Quantitative high-throughput screening tests each substance at several concentrations.
Consider `Cc1ccc(S(=O)(=O)NCCc2nnc3ccc(SCc4cccnc4)nn23)cc1`, for which the Potency result was “inactive”.
As to `Cc1ccc(Cl)cc1NC(=O)C(C)n1nnc2sc(-c3ccccc3)cc2c1=O` (centres undefined), the Potency result is “inactive”.
Turning to `Cc1ccc2nc(-c3ccc(C)c(NC(=O)Cc4ccccc4)c3)oc2c1`, the Potency entry is “inactive”.
As to `Nc1nc(SC23CC4CC(CC(C4)C2)C3)ns1`, the Potency result was “inactive”.
In the case of `COc1ccc(-c2cn3c(C)c(C(=O)Nc4cc(C)cc(C)c4)sc3n2)cc1` it was “inactive”.
In the case of `CC1Cc2ccccc2N1C(=O)CSc1nnc(C2CC2)n1C` (centres undefined) it was “inactive”.
`CCN1CCN(c2ncc3c(n2)CC(c2ccccc2O)CC3=O)CC1` (centres undefined): the Potency entry was “inactive”.
Regarding `COc1cc(C(=O)Nc2ccc(-n3c(C)nc4ccccc4c3=O)cc2)cc(OC)c1OC`, the Potency entry was “inactive”.
In the case of `Cc1cc(=O)[nH]c(SCC(=O)N2c3ccccc3CC2C)n1` (centres undefined) it was 14.1 µM (active); in that of `O=C(NCC(c1ccc2c(c1)OCO2)N1CCN(c2ccccc2)CC1)C(=O)Nc1ccccc1F` (centres undefined), “inactive”.
With `CCCSc1nsc(N)n1` the entry was “inactive”; with `CC1Cc2ccccc2N1C(=O)CSc1nc2ccccc2o1` (centres undefined), “inactive”; with `COc1ccc(N(CC(=O)NCCc2ccc(Cl)cc2)S(=O)(=O)c2c(C)nn(C)c2C)cc1`, “inactive”.
With `COC(=O)CSc1ccc2nnc(CCNS(=O)(=O)c3ccc(C)cc3)n2n1`, the Potency result was “inactive”.
Take `O=S(=O)(NCCc1nnc2ccc(SCc3ccc(Cl)cc3Cl)nn12)c1ccccc1`: the Potency is 17.8 µM (active).
With `CCc1cccc(NC(=O)CSc2nccn2C)c1` the entry was “inactive”.
For the compound `CN1C(=O)c2ccccc2Sc2ccc(NC(=O)Cc3ccc(Cl)cc3)cc21`, the Potency result was “inactive”.
As for `Cn1cc(S(=O)(=O)N2CCCCCC2)cc1C(=O)N1CCN(c2ccc(F)cc2)CC1`, the Potency result is “inactive”.
As for `Cc1ccc(F)c(NC(=O)CCc2ccccc2)c1`, the Potency is 12.6 µM (active).
With `O=C(CCC(=O)N1CC2CCCN2c2ccccc21)NCc1ccccc1Cl` (centres undefined), the Potency entry is “inactive”.
With `CC(=O)c1cccc(NC(=O)c2nc(-c3ccccc3)n(-c3cccc(C)c3)n2)c1` the entry was “inactive”; with `O=C(c1ccc(Br)cc1)N(Cc1cccs1)c1ccc(F)cc1`, “inactive”.
Consider `O=C(c1cnn(-c2ccc(F)cc2)c1-n1cccc1)N1CCN(c2ccc(F)cc2)CC1`, for which the Potency result is “inactive”.
For the compound `O=C(Cn1cc(SCc2cccc(Cl)c2)c2ccccc21)N1CCCCC1`, the Potency entry was “inactive”.
On to `O=C(CC1C(=O)NCCN1Cc1ccc(-c2ccccc2)cc1)NCC1CCOCC1` (centres undefined), for which the Potency result was “inactive”.
Turning to `Cc1nccn1CCCNC(=O)CC1C(=O)NCCN1Cc1ccc(Cl)c(F)c1` (centres undefined), the Potency entry was “inactive”.
As for `O=S(=O)(c1ccccc1)c1nc(-c2ccc(Cl)cc2Cl)oc1N1CCCCC1`, the Potency result was “inactive”.
Regarding `CCCn1c2ccccc2c2cnn(CC(=O)N(C)c3ccccc3CC)c(=O)c21`, the Potency result is “inactive”.
`CCCOc1ccc(C2c3c(oc4cc(C)c(C)cc4c3=O)C(=O)N2CCCN2CCOCC2)cc1` (centres undefined): the Potency is 35.5 µM (active).
